This is part of a sample that, as a whole, favours compounds with a hit. Of some 79,000 tested, about 15% had one in any assay. Calls of active or inactive are those of the source. Rule as the data show it: active = growth inhibition above about 70%; inactive = the rest.
Legend:
[1] = NCI Yeast Anticancer Drug Screen. Data for the rad52 strain (AID 147);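 also: 0% = growth of vehicle-treated control cultures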; conditions: S. cerevisiae rad52 mutant growth inhibition, active compounds read high
How it was run: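 Inhibition of yeast growth, referenced to vehicle controls, was the measured output for a strain with defective DNA damage repair.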

[2] = NCI Yeast Anticancer Drug Screen. Data for the rad50EPP+ strain (AID 151);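 also: 0% = growth of vehicle-treated control cultures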; conditions: S. cerevisiae rad50 mutant strain, active compounds read high
How it was run: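 Genetically defined yeast (rad50EPP+, DNA damage repair alteration) is grown with compound, and inhibition of growth is expressed relative to vehicle-treated controls.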

[3] = NCI Yeast Anticancer Drug Screen. Data for the mgt1 strain (AID 153); conditions: S. cerevisiae mgt1 mutant growth inhibition, active compounds read high
How it was run: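 In the mgt1 strain, test compounds were added and growth inhibition was determined relative to vehicle-treated controls.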

[4] = NCI Yeast Anticancer Drug Screen. Data for the rad50 strain (AID 155);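 also: 0% = growth of vehicle-only cultures of the same strain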; conditions: S. cerevisiae rad50 strain growth inhibition, active compounds read high
How it was run: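 Relative growth inhibition (compound vs vehicle) was measured in yeast with a defined repair-gene alteration.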

[5] = NCI Yeast Anticancer Drug Screen. Data for the mec2-1 strain (AID 157); conditions: S. cerevisiae mec2-1 strain, active compounds read high
How it was run: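 Each compound was tested on mec2-1 yeast, a strain altered in DNA damage repair or cell cycle control. Growth inhibition is reported relative to vehicle.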

[6] = NCI Yeast Anticancer Drug Screen. Data for the rad14 strain (AID 159);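 also: 0% = growth of vehicle-treated control cultures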; conditions: S. cerevisiae rad14 strain growth inhibition, active compounds read high
How it was run: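 Screen for anticancer potential: a yeast strain altered in DNA damage repair is grown with compound, and reduced growth is quantified against vehicle controls.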

[7] = NCI Yeast Anticancer Drug Screen. Data for the sgs1 mgt1 strain (AID 161);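 also: 0% = growth of cultures given vehicle only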; conditions: S. cerevisiae sgs1 mgt1 strain, active compounds read high
How it was run: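 Genetically altered yeast, compound exposure, growth inhibition relative to vehicle.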

[8] = NCI Yeast Anticancer Drug Screen. Data for the CLN2oe strain (AID 163);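 also: 0% = growth of vehicle-only control cultures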; conditions: S. cerevisiae CLN2oe strain, active compounds read high
How it was run: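 First, the altered yeast strain was treated with each compound; second, its growth was measured; finally, inhibition was derived by comparison with vehicle controls.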

[9] = NCI Yeast Anticancer Drug Screen. Data for the cln2 rad14 strain (AID 165);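 also: 0% = growth equal to vehicle treated cultures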; conditions: S. cerevisiae cln2 rad14 strain, active compounds read high
How it was run: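 Test compounds were added to cln2 rad14 yeast cultures; inhibition of growth was then determined by comparison with vehicle treatment.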

[10] = NCI Yeast Anticancer Drug Screen. Data for the bub3 strain (AID 167); conditions: S. cerevisiae bub3 mutant strain, active compounds read high
How it was run: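 Screening used yeast with an engineered genetic alteration affecting cell cycle control. Compound-exposed cultures were compared with vehicle cultures, and reduced growth was taken as inhibition.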

[11] = NCI Yeast Anticancer Drug Screen. Data for the wt2 strain (AID 169);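 also: 0% = growth of vehicle-treated yeast cultures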; conditions: S. cerevisiae wt2 strain growth inhibition, active compounds read high
How it was run: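 The panel's yeast strains carry defined changes in DNA repair or cell cycle genes. Each strain is grown with compound, and growth loss is scored relative to vehicle.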

[12] = NCI Yeast Anticancer Drug Screen. Data for the mlh1 strain (AID 171);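 also: 0% = growth of vehicle-treated control cultures of the same strain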; conditions: S. cerevisiae mlh1 strain growth inhibition, active compounds read high
How it was run: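 Inhibition values reflect reduced yeast growth in the presence of compound, referenced to vehicle controls, using a strain chosen for its alteration in DNA repair or cell cycle control.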

[13] = NCI Yeast Anticancer Drug Screen. Data for the sgs1 strain (AID 173);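 also: 0% = growth of vehicle-only control cultures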; conditions: S. cerevisiae sgs1 mutant, active compounds read high
How it was run: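 Vehicle-treated cultures served as reference for growth inhibition of a yeast strain altered in DNA damage repair or cell cycle control after compound exposure.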

[14] = NCI Yeast Anticancer Drug Screen. Data for the mlh1 rad18 strain (AID 175); conditions: S. cerevisiae mlh1 rad18 strain growth inhibition, active compounds read high
How it was run: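 Inhibition values reflect reduced growth of mutant yeast versus vehicle-treated controls following compound exposure; the mutations affect DNA damage repair.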

[15] = NCI Yeast Anticancer Drug Screen. Data for the rad18 strain (AID 177); conditions: S. cerevisiae rad18 mutant growth inhibition, active compounds read high
How it was run: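 Steps: expose repair-mutant yeast to compound; measure growth; express as inhibition relative to vehicle control.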

[16] = NCI Yeast Anticancer Drug Screen. Data for the wt1 strain (AID 149);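 also: 0% = growth of vehicle-treated wt1 cultures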; conditions: S. cerevisiae wt1 strain (SPY 50644) growth inhibition, active compounds read high
How it was run: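 Using yeast strain wt1, compound-induced growth inhibition was determined against vehicle-treated cultures.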

[17] = at 5.0 µM (retest, dose inferred, filed as 0.5)
[18] = at 50.0 µM (retest, dose inferred, filed as 5.0)

Measured: growth inhibition

Cc1cc(O)cc(O)c1N=Nc1ccc([N+](=O)[O-])cc1
inactive: [1]; at 1.2 µM 5% | [1]; at 3.7 µM 12% | [1]; at 11.0 µM 11% | [1]; at 33.0 µM 20% | [1]; at 100.0 µM 32% | [2]; at 1.2 µM 18% | [2]; at 3.7 µM 12% | [2]; at 11.0 µM 15% | [2]; at 33.0 µM 22% | [2]; at 100.0 µM 21% | [3]; at 1.2 µM 11% | [3]; at 3.7 µM 15% | [3]; at 11.0 µM 23% | [3]; at 33.0 µM 59% | [3]; at 100.0 µM 64% | [4]; at 1.2 µM -6% | [4]; at 3.7 µM 2% | [4]; [17] 47% | [4]; at 11.0 µM -1% | [4]; at 33.0 µM 18% | [4]; at 100.0 µM 31% | [5]; at 1.2 µM 7% | [5]; at 3.7 µM 8% | [5]; [17] 54% | [5]; at 11.0 µM 8% | [5]; at 33.0 µM 46% | [5]; at 50.0 µM 36.1% | [5]; at 100.0 µM 63% | [6]; at 1.2 µM -18% | [6]; at 3.7 µM -21% | [6]; at 11.0 µM -14% | [6]; at 33.0 µM 38% | [6]; at 100.0 µM 61% | [7]; [17] 3% | [7]; [18] 25% | [7]; at 50.0 µM 46.6% | [8]; at 1.2 µM 24% | [8]; at 3.7 µM 22% | [8]; at 11.0 µM 30% | [8]; at 33.0 µM 42% | [8]; at 100.0 µM 55% | [9]; [17] 24% | [10]; at 1.2 µM 4% | [10]; at 3.7 µM 26% | [10]; [17] 16% | [10]; at 11.0 µM 43% | [10]; at 33.0 µM 56% | [10]; [18] 49% | [10]; at 50.0 µM 43.1% | [10]; at 100.0 µM 62% | [11]; at 1.2 µM 5% | [11]; at 3.7 µM 11% | [11]; at 11.0 µM -4% | [11]; at 33.0 µM 26% | [11]; at 100.0 µM 45% | [12]; at 1.2 µM -10% | [12]; at 3.7 µM -2% | [12]; at 11.0 µM -3% | [12]; at 33.0 µM 23% | [12]; at 100.0 µM 33% | [13]; at 1.2 µM -3% | [13]; at 3.7 µM -2% | [13]; at 11.0 µM 4% | [13]; at 33.0 µM 32% | [13]; at 100.0 µM 47% | [14]; [17] 48% | [14]; at 50.0 µM 55.8% | [15]; at 1.2 µM 5% | [15]; at 3.7 µM 3% | [15]; at 11.0 µM 8% | [15]; at 33.0 µM 11% | [15]; at 100.0 µM 32%
active: [4]; [18] 98% | [4]; at 50.0 µM 70.3% | [5]; [18] 95% | [9]; [18] 72% | [9]; at 50.0 µM 72.7% | [14]; [18] 99%

CCC(=O)OCCn1c2nc(=O)[nH]c(=O)c-2nc2cc(C)c(C)cc21
active: [2]; at 33.0 µM 73% | [2]; at 100.0 µM 88%
inactive: [1]; at 1.2 µM -10% | [1]; at 3.7 µM -12% | [1]; at 11.0 µM -5% | [1]; at 33.0 µM 0% | [1]; at 100.0 µM 0% | [16]; at 1.2 µM 8% | [16]; at 3.7 µM -4% | [16]; at 11.0 µM 4% | [16]; at 33.0 µM 7% | [16]; at 100.0 µM 11% | [2]; at 1.2 µM -1% | [2]; at 3.7 µM -13% | [2]; at 11.0 µM 24% | [4]; at 1.2 µM -57% | [4]; at 3.7 µM -17% | [4]; [17] 3% | [4]; at 11.0 µM -9% | [4]; at 33.0 µM 15% | [4]; [18] 10% | [4]; at 50.0 µM 33.3% | [4]; at 100.0 µM 44% | [5]; at 1.2 µM -2% | [5]; at 3.7 µM -3% | [5]; [17] 3% | [5]; at 11.0 µM -2% | [5]; at 33.0 µM -4% | [5]; [18] 14% | [5]; at 50.0 µM 42.9%

— PubChem BioAssay (NCI)
